Test results reported in publication PMC11062922 (Nature Chemical Biology, 2023).
Like-named read-outs stand apart in the source and are kept apart here.

Assays:
PI4KA = tested on: PI4KA; design: species or system human, MV4-11 + K-562 + COLO205 + SK-N-BE2 + OVCAR-8; conditions: read-out: apparent Kd; compound concentrations: 100 nM and 1000 nM (sheet 'Samples'), CATDS: 8.4526475439373194E-2; n = 1
PIK3C2A = tested on: PIK3C2A; design: species or system human, MV4-11 + K-562 + COLO205 + SK-N-BE2 + OVCAR-8; conditions: read-out: apparent Kd; compound concentrations: 100 nM and 1000 nM (sheet 'Samples'), CATDS: 5.6745724082573501E-2; n = 1
PIK3C2B = tested on: PIK3C2B; design: species or system human, MV4-11 + K-562 + COLO205 + SK-N-BE2 + OVCAR-8; conditions: read-out: apparent Kd; compound concentrations: 100 nM and 1000 nM (sheet 'Samples'), CATDS: 8.3411679268076702E-2; n = 1
PIK3CG = tested on: PIK3CG; design: species or system human, MV4-11 + K-562 + COLO205 + SK-N-BE2 + OVCAR-8; conditions: read-out: apparent Kd; compound concentrations: 100 nM and 1000 nM (sheet 'Samples'), CATDS: 0.150773969962682; n = 1
PRKDC = tested on: PRKDC; design: species or system human, MV4-11 + K-562 + COLO205 + SK-N-BE2 + OVCAR-8; conditions: read-out: apparent Kd; compound concentrations: 100 nM and 1000 nM (sheet 'Samples'), CATDS: 8.88426876970108E-2; n = 1
PIP4K2C = tested on: PIP4K2C; design: species or system human, MV4-11 + K-562 + COLO205 + SK-N-BE2 + OVCAR-8; conditions: read-out: apparent Kd; compound concentrations: 100 nM and 1000 nM (sheet 'Samples'), CATDS: 1; n = 1
PKM = tested on: PKM; design: species or system human, MV4-11 + K-562 + COLO205 + SK-N-BE2 + OVCAR-8; conditions: read-out: apparent Kd; compound concentrations: 100 nM and 1000 nM (sheet 'Samples'), CATDS: 1; n = 1
PRKCI = tested on: PRKCI; design: species or system human, MV4-11 + K-562 + COLO205 + SK-N-BE2 + OVCAR-8; conditions: read-out: apparent Kd; compound concentrations:100 nM and 1000 nM (sheet 'Samples'); n = 1
PRKD1 = tested on: PRKD1; design: species or system human, MV4-11 + K-562 + COLO205 + SK-N-BE2 + OVCAR-8; conditions: read-out: apparent Kd; compound concentrations:100 nM and 1000 nM (sheet 'Samples'); n = 1
ACOX1 = conditions: read-out: apparent Kd, n = 1
AKT3 = conditions: read-out: apparent Kd, n = 1
BTK = conditions: read-out: apparent Kd, n = 1
CDC42 = conditions: read-out: apparent Kd, n = 1
CDK7 = conditions: read-out: apparent Kd, n = 1
MAP3K2 = conditions: read-out: apparent Kd, n = 1
PIK3CD = conditions: read-out: apparent Kd, n = 1
PRKX;PRKY = conditions: read-out: apparent Kd, n = 1
STK16 = conditions: read-out: apparent Kd, n = 1
TTN = conditions: read-out: apparent Kd, n = 1
Q6ZSR9 = Q6ZSR9 (human, UniProt Q6ZSR9); design: species or system MV4-11 + K-562 + COLO205 + SK-N-BE2 + OVCAR-8; conditions: read-out: apparent Kd, n = 1
Q6ZSR9, sequence (Q6ZSR9 whole entry, looked up): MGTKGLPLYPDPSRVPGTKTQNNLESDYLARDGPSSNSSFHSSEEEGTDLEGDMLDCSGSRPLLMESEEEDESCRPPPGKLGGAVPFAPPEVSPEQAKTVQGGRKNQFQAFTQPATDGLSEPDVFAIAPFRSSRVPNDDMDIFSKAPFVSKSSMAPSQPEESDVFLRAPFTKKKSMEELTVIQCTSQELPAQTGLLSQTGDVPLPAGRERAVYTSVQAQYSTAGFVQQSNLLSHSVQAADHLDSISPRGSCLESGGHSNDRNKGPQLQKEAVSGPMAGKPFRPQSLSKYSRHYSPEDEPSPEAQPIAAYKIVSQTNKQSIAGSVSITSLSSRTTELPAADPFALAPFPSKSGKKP

[1] = compound concentrations:100 nM and 1000 nM (sheet 'Lestaurtinib' of Supplementary Table 1),run:Lestaurtinib_02339_R2,Plate:MR001
[2] = compound concentrations:100 nM and 1000 nM (sheet 'Lestaurtinib' of Supplementary Table 1),run:Lestaurtinib_02422_R1,Plate:MR006
[3] = compound concentrations:100 nM and 1000 nM (sheet 'Lestaurtinib' of Supplementary Table 1),run:Lestaurtinib_02487_R1,Plate:MR012
[4] = compound concentrations:100 nM and 1000 nM (sheet 'Lestaurtinib' of Supplementary Table 1),run:Lestaurtinib_02443_R3,Plate:MR009

Nc1ncc(-c2ccc3nccc(-c4ccncc4)c3c2)cc1S(=O)(=O)N1CCCCC1 [GSK1693850A]
potency estimated from few doses (PI4KA): 0.464 µM | potency estimated from few doses (PIK3C2A): 2.32 µM | potency estimated from few doses (PIK3C2B): 0.483 µM | potency estimated from few doses (PIK3CG): 0.0887 µM | potency estimated from few doses (PRKDC): 0.398 µM

COc1cc(Nc2nccc(N3CCC(NC(=O)C(C)c4ccc(Cl)cc4)C3)n2)cc(OC)c1OC (stereo not shown) [GSK1379757A]
potency estimated from few doses (PIP4K2C): 1.64 µM

Cn1cc(C2=C(c3cn(C)c4ccc(OCc5ccccc5)cc34)C(=O)NC2=O)c2ccccc21 [RO0317432-000]
potency estimated from few doses (PKM): 1.86 µM

CCn1c(-c2nonc2N)nc2ccccc21 [SB-693162]
potency estimated from few doses (PRKCI): 2.41 µM

Cc1cccc(-c2nc(Nc3ccc4c(cnn4C)c3)c3ccccc3n2)n1 [GW876731X]
potency estimated from few doses (PRKD1): 0.0928 µM

Lestaurtinib
potency estimated from few doses (ACOX1; compound concentrations:100 nM and 1000 nM (sheet 'Lestaurtinib' of Supplementary Table 1),run:Lestaurtinib_02364_R2,Plate:MR002): 1.36 µM | potency estimated from few doses (ACOX1; compound concentrations:100 nM and 1000 nM (sheet 'Lestaurtinib' of Supplementary Table 1),run:Lestaurtinib_02624_R1,Plate:MR020): 1.67 µM | potency estimated from few doses (AKT3; [1]): 1.91 µM | potency estimated from few doses (AKT3; compound concentrations:100 nM and 1000 nM (sheet 'Lestaurtinib' of Supplementary Table 1),run:Lestaurtinib_03172_R3,Plate:MR031): 1.54 µM | potency estimated from few doses (BTK; [2]): 0.76 µM | potency estimated from few doses (BTK; [3]): 0.385 µM | potency estimated from few doses (CDC42; compound concentrations:100 nM and 1000 nM (sheet 'Lestaurtinib' of Supplementary Table 1),run:Lestaurtinib_02437_R1,Plate:MR007): 1.44 µM | potency estimated from few doses (CDC42; compound concentrations:100 nM and 1000 nM (sheet 'Lestaurtinib' of Supplementary Table 1),run:Lestaurtinib_02765_R3,Plate:MR026): 1.44 µM | potency estimated from few doses (CDK7; [3]): 0.132 µM | potency estimated from few doses (CDK7; compound concentrations:100 nM and 1000 nM (sheet 'Lestaurtinib' of Supplementary Table 1),run:Lestaurtinib_02496_R2,Plate:MR013): 1.59 µM | potency estimated from few doses (MAP3K2; [1]): 2.13 µM | potency estimated from few doses (MAP3K2; [4]): 2.17 µM | potency estimated from few doses (PIK3CD; [1]): 0.19 µM | potency estimated from few doses (PIK3CD; compound concentrations:100 nM and 1000 nM (sheet 'Lestaurtinib' of Supplementary Table 1),run:Lestaurtinib_02577_R3,Plate:MR016): 0.0124 µM | potency estimated from few doses (PRKX;PRKY; [4]): 1.43 µM | potency estimated from few doses (PRKX;PRKY; compound concentrations:100 nM and 1000 nM (sheet 'Lestaurtinib' of Supplementary Table 1),run:Lestaurtinib_02896_R3,Plate:MR030): 2.21 µM | potency estimated from few doses (STK16; [2]): 1.43 µM | potency estimated from few doses (STK16; compound concentrations:100 nM and 1000 nM (sheet 'Lestaurtinib' of Supplementary Table 1),run:Lestaurtinib_03260_R1,Plate:MR033): 1.34 µM | potency estimated from few doses (TTN; compound concentrations:100 nM and 1000 nM (sheet 'Lestaurtinib' of Supplementary Table 1),run:Lestaurtinib_02364_R1,Plate:MR002): 1.91 µM | potency estimated from few doses (TTN; compound concentrations:100 nM and 1000 nM (sheet 'Lestaurtinib' of Supplementary Table 1),run:Lestaurtinib_02606_R2,Plate:MR019): 0.737 µM

CCn1c(-c2nonc2N)nc2cnc(Oc3cccc(NC(=O)c4ccc(N(C)C)cc4)c3)cc21 [GSK248233A]
potency estimated from few doses (Q6ZSR9; compound concentrations:100 nM and 1000 nM (sheet 'Samples')): 2.12 µM

COC[C@H](NC1=NC(=O)/C(=C/c2ccc3ncccc3c2)S1)c1ccccc1 [RO4595946-000]
potency estimated from few doses (Q6ZSR9; compound concentrations: 100 nM and 1000 nM (sheet 'Samples'), CATDS: 1): 1.58 µM
